Experimental data: PubChem BioAssay (NCI)
About 79,000 compounds went through this panel and 15% of them were active in at least one assay; those are over-represented in the sample as a whole. A number with no mark means an inactive call. The source made the active and inactive calls. Rule as the data show it: active = growth inhibition above about 70%; inactive = the rest.

Key:
[1] = NCI Yeast Anticancer Drug Screen. Data for the rad50 strain (AID 155);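 also: 0% = growth of vehicle-only cultures of the same strain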; details: S. cerevisiae rad50 strain growth inhibition, stronger effect = higher value
Summary of the method: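 Relative growth inhibition (compound vs vehicle) was measured in yeast with a defined repair-gene alteration.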

[2] = NCI Yeast Anticancer Drug Screen. Data for the mec2-1 strain (AID 157); details: S. cerevisiae mec2-1 strain, stronger effect = higher value
Summary of the method: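 Vehicle-treated cultures served as reference for growth inhibition of compound-exposed mec2-1 yeast.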

[3] = NCI Yeast Anticancer Drug Screen. Data for the sgs1 mgt1 strain (AID 161);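 also: 0% = growth of cultures given vehicle only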; details: S. cerevisiae sgs1 mgt1 strain, stronger effect = higher value
Summary of the method: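 Genetically altered yeast, compound exposure, growth inhibition relative to vehicle.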

[4] = NCI Yeast Anticancer Drug Screen. Data for the cln2 rad14 strain (AID 165);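 also: 0% = growth equal to vehicle treated cultures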; details: S. cerevisiae cln2 rad14 strain, stronger effect = higher value
Summary of the method: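 Each compound was tested on cln2 rad14 yeast. Inhibition of growth was calculated against vehicle-exposed controls.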

[5] = NCI Yeast Anticancer Drug Screen. Data for the bub3 strain (AID 167); details: S. cerevisiae bub3 mutant strain, stronger effect = higher value
Summary of the method: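 Screening used yeast with an engineered genetic alteration affecting cell cycle control. Compound-exposed cultures were compared with vehicle cultures, and reduced growth was taken as inhibition.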

[6] = NCI Yeast Anticancer Drug Screen. Data for the mlh1 rad18 strain (AID 175); details: S. cerevisiae mlh1 rad18 strain growth inhibition, stronger effect = higher value
Summary of the method: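 Vehicle-treated cultures served as the reference for growth inhibition in a yeast strain carrying DNA damage repair alterations exposed to each compound.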

[7] = at 5.0 µM (retest, dose inferred, filed as 0.5)
[8] = at 50.0 µM (retest, dose inferred, filed as 5.0)

Row | SMILES | growth inhibition [1, 7] | growth inhibition [1, 8] | growth inhibition ([1]; at 50.0 µM) | growth inhibition [2, 7] | growth inhibition [2, 8] | growth inhibition ([2]; at 50.0 µM) | growth inhibition [3, 7] | growth inhibition [3, 8] | growth inhibition ([3]; at 50.0 µM) | growth inhibition [4, 7] [%] | growth inhibition [4, 8] | growth inhibition ([4]; at 50.0 µM) | growth inhibition [5, 7] | growth inhibition [5, 8] | growth inhibition ([5]; at 50.0 µM) | growth inhibition [6, 7] | growth inhibition [6, 8] | growth inhibition ([6]; at 50.0 µM)
1 | O=C(O)C(c1ccccc1)c1ccc(-c2ccccc2)cc1 (stereo not given) | 3% | 82% (active) | 96.7% (active) | -2% | 64% | 96% (active) | 5% | 80% (active) | 97.8% (active) | -7 | 80% (active) | 97% (active) | 1% | 49% | 79% (active) | 0% | 80% (active) | 91.2% (active)
2 | CS(=O)(=O)OCCN(CCOS(C)(=O)=O)c1ccc(C=Nc2ccc(-c3csc(-c4ccc(Cl)cc4)n3)cc2)cc1 | 37% | 92% (active) | 92.5% (active) | 15% | 94% (active) | 94.4% (active) | 36% | 93% (active) | 92.3% (active) | 6 | 91% (active) | 71.2% (active) | 1% | 61% | 69.4% | 53% | 95% (active) | 95.2% (active)
3 | O=[N+]([O-])/C=C/C=C/c1ccco1 | -1% | 98% (active) | 99.6% (active) | 3% | 99% (active) | 64.2% | 6% | 94% (active) | 97.2% (active) | 2 | 99% (active) | 99.1% (active) | 7% | 98% (active) | 99.1% (active) | -5% | 98% (active) | 95.8% (active)
4 | CCOC(=O)c1c(C)c2c(n1C)CCc1sc(N)nc1-2 | 14% | 66% | 96% (active) | 7% | 58% | 96.8% (active) | 5% | 65% | 98.3% (active) | -1 | 26% | 43.3% | 2% | 80% (active) | 96.7% (active) | -1% | 58% | 90.2% (active)
5 | O=Cc1ccc(O)cc1O | 8% | 24% | 58.5% | 8% | 16% | 29.6% | 7% | 15% | 25.8% | 4 | 14% | -38.6% | 7% | 10% | 55.4% | 1% | 13% | 59%
6 | O=[N+]([O-])c1ccc2c(c1)/C(=N\O)c1cc(Br)ccc1-2 | 14% | 39% | 91.4% (active) | 5% | 24% | 71% (active) | 13% | 33% | 67.2% | -2 | 14% | 35.4% | -5% | 3% | 13.7% | 10% | 29% | 96.8% (active)
7 | CN(C)CCCNc1c2ccccc2nc2ccc(F)cc12 | 0% | 24% | 27.2% | -8% | 26% | 24.4% | 6% | 24% | 15.2% | 8 | 21% | 81.8% (active) | 0% | 6% | 42.5% | 14% | 27% | 36.8%
8 | O=C1/C(=C(/Br)I)c2ccccc2-c2ccccc21 | 98% (active) | 87% (active) | 7.85% | 99% (active) | 91% (active) | 58.9% | 96% (active) | 94% (active) | 64.3% | 53 | 90% (active) | 44% | 99% (active) | 89% (active) | 75.7% (active) | 99% (active) | 88% (active) | 59%
9 | CCN(CC)C1Oc2cc3c(cc2C(c2ccc(OC)cc2)C1C)OCO3 (stereo not given) | 2% | 96% (active) | 82.3% (active) | -38% | 96% (active) | 77.5% (active) | -48% | 95% (active) | 89.3% (active) | 1 | 95% (active) | 81% (active) | -34% | 98% (active) | 84.5% (active) | -14% | 97% (active) | 85.3% (active)
10 | CN(C)CCOC1(CC2CCCCC2)CCC(C(C)(C)C)CC1 (stereo not given) | -9% | 100% (active) | 99% (active) | -17% | 99% (active) | 99% (active) | -6% | 99% (active) | 99.4% (active) | 11 | 100% (active) | 99.5% (active) | -1% | 100% (active) | 98.9% (active) | 14% | 100% (active) | 99.3% (active)
